From ChEMBL document CHEMBL4513216, “Probing the Open Global Health Chemical Diversity Library for Multistage-Active Starting Points for Next-Generation Antimalarials” (ACS Infect Dis, 2020)
Among all 65,000 compounds or so, about 2,100 (3.2%) showed an effect of 50% or more. The median lay at about -52%. The entries come from a sample that favours strong results as a whole.

Each molecule was assayed on Plasmodium falciparum (assay: Screen against P. falciparum Asexual Blood Stage (ABS), at 5uM). Conditions: tested at 5 uM.
Type: functional, Dd2

| Structure (SMILES) | INHIBITION [%] |
| --- | --- |
| Cc1cc(C(=O)N2CCc3ncc(CN4CCCC4)n3CC2)no1 | -1.1 |
| COc1ccc(CN2C[C@@H]3OCCN(CCN4CCCC4)[C@@H]3C2)cc1 | 64 |
| O=C(CCc1ccccc1)NCC1CCN(Cc2ccsc2)CC1 | 19.8 |
| Cc1oc(-c2ccsc2)nc1CN1CCCC(c2ccnn2C)C1 (stereo not drawn) | -72.5 |
| CN(C)c1ncc(I)c(C2CCCCN2C)n1 (stereo not drawn) | 57.8 |
| Cc1cc(NC(=O)NCc2ccncc2)ccc1OC(C)C | -62 |
| CN1CCCCC1c1ncc2c(n1)CCN(Cc1ccccc1Cl)C2 (stereo not drawn) | 41.5 |
| COc1cccc(OCCNCc2ccccc2)c1 | 34.7 |
| O=C(c1ccc(-n2cccn2)c(F)c1)N1CCCN2CCCC2C1 (stereo not drawn) | -23.2 |
| COc1ccc(Oc2ccc(C(F)(F)F)cn2)cc1CN1CCCC1 | 51.7 |
| CCOCc1ccc(CNC2=NCCCN2)cc1 | 55.7 |
| O=C(CSC1=NS(=O)(=O)c2cc(F)ccc2N1)Nc1ccc(Cl)c(Cl)c1 | -21.5 |
| Cc1nn(C)c2cn(C(C)C(=O)NCc3cccc(F)c3)nc12 (stereo not drawn) | -32 |
| CCn1cc(CNC(=O)CC(C)C)cn1 | -153 |
| O=C(Nc1ccccn1)NC1CCN(c2ccccc2OC(F)F)C1 (stereo not drawn) | 8.94 |
| CN(CC(=O)NCc1cccnc1N1CCCCC1)C(=O)c1cccs1 | -48.6 |
| Cc1ccc(NC(=O)CC2NC(N3CCc4ccccc43)=NC2=O)cc1 (stereo not drawn) | -135 |
| Cc1cccc(OCC(O)CN2CCN(c3nccs3)CC2)c1 (stereo not drawn) | -7.68 |
| CCS(=O)(=O)N1CCC2(CCN(Cc3cccc(OC)c3)CC2)CC1 | 68.4 |
| CCc1cccc(N2CCC(NC(=O)c3ccncc3)CC2)c1 | -62.9 |
| Cc1nn(C)cc1CN1CCCCCC1c1ccccc1Cl (stereo not drawn) | -104 |
| CCCc1cc(N2CCC(NCC3(O)CCCCC3)CC2)nc(C)n1 | 8.94 |
| O=C(c1ccc2[nH]ccc2c1)N1CCCSCC1CN1CCCC1 (stereo not drawn) | 21.3 |
| Cn1cc(C2CCCN2CCC(=O)N2CCc3sccc3C2)cn1 (stereo not drawn) | -37.7 |
| CCOCC(O)CN1CCN(C(=O)C2CCCCC2)CC1 (stereo not drawn) | -108 |
| Cc1csc(N2CCN(C(=O)NCCNc3ncccn3)CC2)n1 | -162 |

| Structure (SMILES) | INHIBITION [%] |
| --- | --- |
| N#Cc1cccc(CN2C(=O)c3ccccc3CS2(=O)=O)c1 | -37.5 |
| CCOCC(O)c1nc2c([nH]1)CC(C)(C)CNC2=O (stereo not drawn) | -96.9 |
| CN(C)C(=O)C1CN(Cc2ccsc2)Cc2ccnn2C1 (stereo not drawn) | -99.4 |
| Cc1nn(C)cc1-c1ccnc(N(C)Cc2noc(C(C)C)n2)n1 | -32.2 |
| Cc1ccc(-c2nnc(CN3CCCC(Cn4cncn4)C3)o2)cc1 (stereo not drawn) | -182 |
| OC(c1ccccn1)C1CCN(Cc2cc3n(n2)CCNC3)CC1 (stereo not drawn) | -27.2 |
| O=C(NC1CCCN(c2ccccc2Cl)C1)c1c[nH]nn1 (stereo not drawn) | -144 |
| CCN(C(=O)CN1CCn2c(nnc2C2CC2)C1)C1=CCCCC1 | -67.6 |
| Cc1cccc(Nc2ccc(C3CCN(Cc4ncc[nH]4)CC3)nc2)n1 | 51.8 |
| Cc1cc(Nc2cnccn2)cc(C2CCCNC2)n1 (stereo not drawn) | -27.1 |
| Cc1noc([C@@H]2C[C@H]3OCC[C@H]3N(Cc3cc(C)c(C)o3)C2)n1 | -151 |
| Cc1cc(C)nc(Nc2cc(C)nc(C3CCN(C(=O)CO)C3)n2)n1 (stereo not drawn) | -74.1 |
| CC(C)C(C(=O)N1CCCN(c2nccs2)CC1)n1cncn1 (stereo not drawn) | -114 |
| c1cc(C2CCN(c3ncnc4c3CCNCC4)CC2)ccn1 | 27.2 |
| NCCn1nc(C2CCN(Cc3ccc(Cl)c(Cl)c3)C2)c2nccnc21 (stereo not drawn) | 63.5 |
| CC(=O)Nc1nc(C(=O)NCCOc2ccc(C)cc2)cs1 | -4.82 |
| COc1ccc(-c2nc(C)cc(SCC(N)=O)n2)cc1 | -104 |
| Cc1nn(C)c(C)c1C1CCCN1Cc1nc2ccccc2n1C (stereo not drawn) | 1.9 |
| Cc1noc(C(C)C)c1C(=O)NCc1cccc(CN(C)C)c1 | -13.6 |
| Cc1cccc(CN2CCCC2c2cncc(Nc3nncs3)n2)c1 (stereo not drawn) | 52.5 |
| Fc1cccnc1Oc1cc(F)c(CN2CCCC2)c(Cl)c1 | -49.5 |
| COCCN1C[C@@H]2[C@@H](OC)CCN(Cc3ccco3)[C@@H]2C1 | -1.85 |
| CNC(=O)c1ccc(CNc2ccncc2Cl)cc1 | -24.6 |
| O=C(NCCn1cccc1)C(c1ccccc1)N1CCCC1 (stereo not drawn) | 54.4 |
| Cn1cc([C@@H]2CN(S(=O)(=O)c3cccnc3)C[C@H]2N)c2ccncc21 | -21.6 |
| CN(C)C(=O)COc1ccccc1CN1CCCC2(C1)CN(C)C(=O)O2 (stereo not drawn) | -37.9 |

| Structure (SMILES) | INHIBITION [%] |
| --- | --- |
| Cc1cc(N2CCC(Cc3ccccc3)CC2)nc(-c2ccncc2)n1 | -64.9 |
| Cn1ncc2c1CCCC2NCc1cccc2c1OCCCO2 (stereo not drawn) | -48.9 |
| Cc1ccc(CN2CCc3onc(C(=O)NCCN(C)C)c3C2)o1 | -43.9 |
| Cn1nc(COc2cccnc2)c2c1CCN(CC1CC1)C2 | -64 |
| CN1CCC(N(C)C[C@H]2CC[C@@H](Cc3cccc(CO)c3)O2)CC1 | -125 |
| Fc1ccc(CN2CCCN(Cc3cscn3)CC2)cc1 | 43.6 |
| COc1ccccc1C(=O)N1CCNCC1C(N)=O (stereo not drawn) | -114 |
| O=C1N(CCO)CCCC12CCN(Cc1nnc(C3CC3)o1)C2 (stereo not drawn) | -77.7 |
| CCn1nccc1CN(C)C(=O)Cn1nc(C)cc1C | -52.5 |
| Fc1ccc(CCC2CCCN(Cc3c[nH]cn3)C2)c(F)c1 (stereo not drawn) | 61.6 |
| Cc1ccc(CNC2CCCc3c2cnn3Cc2ccccc2)s1 (stereo not drawn) | 16.3 |
| COc1ncccc1CN1CCC2(CC1)CN(c1ccccn1)CCO2 | 56.5 |
| Cc1cccc2c1OCCCC2NCc1nccn1Cc1ccccc1 (stereo not drawn) | 63.8 |
| COc1ccc(CC2(CO)CCN(c3cc(C(N)=O)ccn3)CC2)cc1 | -129 |
| CCNC(=O)COc1cc(CC)c2c(C)nn(-c3ccc(C)cc3)c2n1 | -21.1 |
| Cc1cccc2c(CCNC(=O)NCC[S+](C)[O-])c[nH]c12 (stereo not drawn) | -103 |
| c1ncn(CC2CCCN(Cc3nnc(C4CC4)o3)C2)n1 (stereo not drawn) | -49 |
| CCc1nnsc1C(=O)NC1CCN(CCOc2ccc(Br)cc2)CC1 | 2.8 |
| CC(=O)NC1CCCN(Cc2csc(-c3ncccn3)n2)C1 (stereo not drawn) | -89.8 |
| CC(C)CC(C)NCc1cccnc1N1CCN(c2ccccn2)CC1 (stereo not drawn) | 56.6 |
| CCn1nnc2c1C(COCCN(C)C)CN(Cc1ccc(C)s1)C2 (stereo not drawn) | 60.1 |
| COc1cccc(CN2C[C@@H]3COC[C@]3(COCc3ccncc3)C2)c1 | 33.5 |
| CSc1ccc(CN2CCCC3(CNC(=O)c4ccccc4O3)C2)cc1 (stereo not drawn) | -85.7 |
| Cc1nc(N2CCCC2)nc2c1CCN(C(=O)N1CCCC1)CC2 | 47 |
| Cc1noc(C)c1CNC(=O)N1CCC(OCC2CC2)CC1 | -65.8 |
| N[C@@H]1CCCN(C(=O)Cc2c[nH]c3ccccc23)[C@H]1c1ccccc1F | 65.8 |

| Structure (SMILES) | INHIBITION [%] |
| --- | --- |
| O=S(=O)(c1ccc(Cl)s1)N1CCCn2ncnc21 | -131 |
| COc1ccc(C2=Nn3c(CCCN)nnc3-c3ccccc3C2)cc1 | -100 |
| CN(C)C(=O)CN1CCCCC1c1nc(N)ncc1-c1ccccc1 (stereo not drawn) | -40.8 |
| COCCN1CCCC1c1nccnc1Nc1nccs1 (stereo not drawn) | 1.36 |
| Cc1nc(-c2cccnc2)ncc1C(=O)N1CCC(C(C)N(C)C)CC1 (stereo not drawn) | -79.6 |
| Fc1ccc(CNCC2Cn3nncc3CO2)cc1 (stereo not drawn) | -21.1 |
| Cc1ccc(NC(=O)Nc2cnc(N3CCN(C)CC3)nc2)cc1 | 59.3 |
| O=S(=O)(N1CCCCC1)N1CCCN(CC2CCCO2)CC1 (stereo not drawn) | -12.8 |
| Cc1ccc(CN2CCC3(CC(=O)N(c4ccc5c(c4)OCO5)C3)C2)o1 (stereo not drawn) | -11.7 |
| COc1nccc(N2CC[C@@H](N3CCN(C)CC3)[C@H](O)C2)c1C#N | -50.4 |
| Cc1nn(C)c(C)c1CN(C)CC1(O)CCCN(C)C1 (stereo not drawn) | -56.8 |
| COc1cn(-c2ccccc2)nc1C(=O)NCCN1CCCC(C)C1 (stereo not drawn) | -57.1 |
| Cc1cccc(C)c1OC1CCN(Cc2ccn(C)c(=O)c2)CC1 | -30.1 |
| CN(C)Cc1nnc(C2CCCN(c3nccc4ccccc34)C2)n1C (stereo not drawn) | -10.1 |
| CC(=O)N1CC2(CCCN(Cc3ccc(Cl)cc3)C2)Cc2ccccc21 (stereo not drawn) | -0.688 |
| CN(C)C(C(=O)NCC1(N(C)C)CCOCC1)c1ccccc1F (stereo not drawn) | -6.85 |
| Cc1cc(F)ccc1CN1CCCC(O)(CN2CCCC2)C1 (stereo not drawn) | 66.7 |
| CN(Cc1cnc2ccccc2c1)C(=O)C(c1ccccc1F)N(C)C (stereo not drawn) | 64.4 |
| O=C(c1cccn1-c1ccc2c(c1)OCCO2)N1CCCC1 | 9.62 |
| COCCOCC(=O)Nc1ccnn1-c1ccc(Cl)cc1 | -100 |
| O=C(c1cc(=O)n(-c2ccccc2)[nH]1)N1CCCC(c2ccn[nH]2)C1 (stereo not drawn) | -22.8 |
| CN(C)CCN(Cc1ccc(C(F)(F)F)cc1)C(=O)c1cc[nH]n1 | 35.8 |
| Cc1cccc(CNCC2(O)CCCN(CC3CCCCC3)C2=O)n1 (stereo not drawn) | -3.18 |
| CNc1nc(N2CCN(Cc3ccsc3)C(CCO)C2)nc2c1CCC2 (stereo not drawn) | 55.7 |
| COCCN(Cc1ccc(C)cc1)CC1CCOC1 (stereo not drawn) | -104 |
